{"source": "PubChem BioAssay AID1778", "about": "(Sanford-Burnham Center for Chemical Genomics, 2009)", "note": "Where “and” joins values, the source holds several entries; their conditions need not be identical. Equal entries are not always repeated. In all, about 290,000 compounds went through this assay and about 260 (0.09%) were called active. Rule as the data show it: active = inhibition above about 50%; inactive = the rest. Shown is part of a subset that was picked to be rich in actives. Entries with a potency or affinity are not part of this list."}
{"target": "Kappa-type opioid receptor (Homo sapiens) (UniProt P41145)", "sequence (P41145 whole entry, looked up)": "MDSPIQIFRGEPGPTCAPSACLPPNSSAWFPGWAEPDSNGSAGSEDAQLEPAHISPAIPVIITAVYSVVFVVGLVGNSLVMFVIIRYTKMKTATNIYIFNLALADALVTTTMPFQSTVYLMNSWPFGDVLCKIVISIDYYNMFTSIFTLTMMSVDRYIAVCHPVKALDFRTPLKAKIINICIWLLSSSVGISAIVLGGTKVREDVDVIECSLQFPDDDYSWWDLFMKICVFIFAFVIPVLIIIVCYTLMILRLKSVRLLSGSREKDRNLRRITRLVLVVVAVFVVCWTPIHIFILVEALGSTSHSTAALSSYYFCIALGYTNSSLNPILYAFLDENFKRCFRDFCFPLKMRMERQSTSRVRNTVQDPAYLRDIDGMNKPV", "assay": "KOR antagonists, beta-arrestin recruitment, cell-based, luminescence, uHTS (AID 1778)", "details": "antagonist mode, hits give high values; at 10 µM unless noted"}
{"smiles": "O=C1CSC(c2ccccc2Br)N1c1ccc(Cl)cn1", "note": "(stereo not given)", "inhibition": "2.8% (inactive)"}
{"smiles": "COC(=O)c1ccc(N/N=C/c2cc([N+](=O)[O-])cc(OC)c2O)cc1", "inhibition": "-4.6% (inactive)"}
{"smiles": "CCCC(=O)OCCNc1cc(Sc2nc3ccccc3[nH]2)c2nonc2c1[N+](=O)[O-]", "inhibition": "49.9% (inactive)"}
{"smiles": "CC(/C=C\\c1cccnc1)=C/C(=O)O", "inhibition": "-0.4% (inactive) and 17.9% (inactive)"}
{"smiles": "CC(=O)OC[C@H]1O[C@@H](O/N=C/[C@@H](C)[C@H](OCc2ccccc2)C(C)C)[C@H](OC(C)=O)[C@@H](OC(C)=O)[C@@H]1OC(C)=O", "inhibition": "-20.6% (inactive)"}
{"smiles": "CCC(=O)N1CC2(CC(c3cccc(NC(=O)COc4ccc(Cl)cc4)c3)=NO2)C[C@@H]1C(N)=O", "note": "(stereo not given in full)", "inhibition": "8.3% (inactive)"}
{"smiles": "CC(C)[C@H](NC(=O)[C@@H]1Cc2ccccc2CN1)C(=O)Nc1ccc2c(c1)OCCO2", "inhibition": "-1.1% (inactive)"}
{"smiles": "CCOc1ccc(NC(=O)c2ccc(NC(=S)NC3CCCCC3)cc2)cc1", "inhibition": "5.4% [at 20 µM] (inactive)"}
{"smiles": "Oc1c(C(c2ccccc2Cl)N2CCCC2)ccc2cccnc12", "note": "(stereo not given)", "inhibition": "57.9% (active)"}
{"smiles": "CCCC1=C(C(=O)OCC)C(c2c(C)nn(-c3ccccc3)c2Cl)C(C#N)=C(N)O1", "note": "(stereo not given)", "inhibition": "-61.5% (inactive)"}
{"smiles": "C=CCNC(=S)N/N=C(\\C)c1cccc(OC)c1", "inhibition": "26.1% (inactive)"}
{"smiles": "CCC1CCC(C(=O)NC(C(=O)NCCc2ccc(S(N)(=O)=O)cc2)C(C)C)CC1", "note": "(stereo not given)", "inhibition": "-31% (inactive)"}
{"smiles": "O=C1C(Oc2ccccc2)C(c2ccc3c(c2)OCO3)N1CCc1ccc(F)cc1", "note": "(stereo not given)", "inhibition": "64% (active)"}
{"smiles": "CN(C)c1ccc(P(=O)(Nc2cccc(C(F)(F)F)c2)N2CCOCC2)c(NC(=O)c2cccs2)c1", "note": "(stereo not given)", "inhibition": "41.3% (inactive)"}
{"smiles": "Cc1c(C(=O)Nc2ccc3c(c2)OCO3)oc2ccccc12", "inhibition": "-1.2% (inactive)"}
{"smiles": "CCc1ccc(CN2CCC(C(=O)Nc3cccc(-c4nnc(C)s4)c3)CC2)o1", "inhibition": "-24.6% (inactive)"}
{"smiles": "NC(=S)N=Nc1c(O)[nH]c2ccccc12", "inhibition": "18.5% (inactive)"}
{"smiles": "C/C(=N\\NC(=O)C1COc2ccccc2O1)c1ccc(C)o1", "note": "(stereo not given)", "inhibition": "13.3% (inactive)"}
{"smiles": "Cc1ccc(N=Nc2cc(C)ccc2O)c(C)c1", "inhibition": "19.5% (inactive)"}
{"smiles": "COc1ccc(CNC2CCCc3ccccc32)cc1OC", "note": "(stereo not given)", "inhibition": "-0.9% (inactive)"}
{"smiles": "CCOc1ccc(C(=O)Nc2ccc3c(c2)OCCO3)cc1", "inhibition": "-31.1% (inactive)"}
{"smiles": "CC1(C)Cc2c(sc3ncn4nnnc4c23)CO1", "inhibition": "-7.5% (inactive)"}
{"smiles": "CSc1ccc(NC(=O)NCCCN2CCC(Cc3ccccc3)CC2)cc1", "inhibition": "-20.9% (inactive)"}
{"smiles": "O=C(COc1ccccc1)N1CCN=C1SCc1ccc(F)cc1", "inhibition": "2.9% (inactive)"}
{"smiles": "O=C(N/N=C/c1ccccn1)c1ccc(NC(=O)c2cccc([N+](=O)[O-])c2)cc1", "inhibition": "-28.7% (inactive)"}
{"smiles": "CN(C(=O)c1ccc(S(=O)(=O)c2cccc(Cl)c2)c([N+](=O)[O-])c1)C1CCCCC1", "inhibition": "-8.7% (inactive)"}
{"smiles": "CCC1CCCCN1C(=O)CSc1nc(N)cc(N)n1", "note": "(stereo not given)", "inhibition": "0.8% [at 20 µM] (inactive)"}
{"smiles": "Cc1ccc(C(=O)Nc2ccccc2Sc2ccccc2)cc1", "inhibition": "5.8% (inactive)"}
{"smiles": "N#Cc1c(C(F)(F)F)cc(-c2ccc(Cl)c(Cl)c2)nc1SCCN1CCOCC1", "inhibition": "-29.4% (inactive)"}
{"smiles": "COc1ccc(CCC(N)=O)cc1OC", "inhibition": "-31.9% (inactive)"}
{"smiles": "CC1CCN(C(=O)COc2ccc3ccccc3c2Br)CC1", "inhibition": "-12.2% (inactive)"}
{"smiles": "Cc1ccc(COC(=O)c2nn(C)c(=O)c3ccccc23)cc1", "inhibition": "-20% (inactive)"}
{"smiles": "Oc1c(I)cc(I)c2cccnc12", "inhibition": "-35.5% (inactive)"}
{"smiles": "O=[N+]([O-])c1c(NCCCO)cc(Sc2nc3ccccc3s2)c2nonc12", "inhibition": "42.1% (inactive)"}
{"smiles": "NC(=S)Nc1ncc(C(F)(F)F)cc1Cl", "inhibition": "-71.5% [at 20 µM] (inactive)"}
{"smiles": "Cc1cn(-c2cc(C(=O)Nc3ccc(C)c(NC(=O)C(=O)c4c[nH]c5ccccc45)c3)cc(C(F)(F)F)c2)cn1", "inhibition": "0.6% (inactive)"}
{"smiles": "Oc1ccc(Nc2ccnc3cc(Cl)ccc23)cc1", "inhibition": "25.2% (inactive)"}
{"smiles": "CC(Oc1ccccc1)C(=O)Nc1nnc(S(=O)(=O)Nc2ccccc2)s1", "note": "(stereo not given)", "inhibition": "-37.1% [at 20 µM] (inactive)"}
{"smiles": "CCN(c1ccccc1)S(=O)(=O)c1ccc(NC(=O)c2nc(S(C)(=O)=O)ncc2Cl)cc1", "inhibition": "38.4% (inactive)"}
{"smiles": "Cc1ccc(SC[C@H](CC(C)C)N2CCN(C)CCC2=O)cc1", "inhibition": "30.9% (inactive)"}
